Test results published in article PMC11996681, “Interfacial water confers transcription factors with dinucleotide specificity”.

Key:
Assay in all cases: HT-SELEX; SELEX buffer: 10.4 mM Tris-HCl pH 7.5, 51.4 mM NaCl, 1.4 mM MgCl2, 4% glycerol, 100 uM EGTA, 0.7 mM DTT, 3.7 ug/ml poly-dI-dC, 1.4 uM ZnSO4; room temperature (2); high values mean tight binding
Conditions in all cases: protein: recombinant; dsDNA, one strand shown
[1] = biological target: BARHL2 DBD ctrl (unmutated, SELEX) (human, UniProt Q9NY43 227-293)
[2] = biological target: BARHL2 DBD T278I/T285N (HMX3) (human, UniProt Q9NY43 227-293, T278I;T285N)
BARHL2 DBD T278V (EMX1) = BARHL2 DBD T278V (EMX1) (human, UniProt Q9NY43 227-293, T278V)
[3] = biological target: BARHL2 DBD T278I (NKX1.2) (human, UniProt Q9NY43 227-293, T278I)
BARHL2 DBD T285M (NANOG) = BARHL2 DBD T285M (NANOG) (human, UniProt Q9NY43 227-293, T285M)
[4] = biological target: BARHL2 DBD T278I/T285V (HOXB13) (human, UniProt Q9NY43 227-293, T278I;T285V)
[5] = biological target: BARHL2 DBD T278N/T285I (PBX1) (human, UniProt Q9NY43 227-293, T278N;T285I)
[6] = biological target: BARHL2 DBD T278V/T285A (ALX4) (human, UniProt Q9NY43 227-293, T278V;T285A)
[7] = biological target: BARHL2 DBD T278I/T285M (HOXA3) (human, UniProt Q9NY43 227-293, T278I;T285M)
[8] = biological target: BARHL2 DBD T278V/T285M (MEOX2) (human, UniProt Q9NY43 227-293, T278V;T285M)
[9] = biological target: BARHL2 DBD T278I/T285A (CDX1) (human, UniProt Q9NY43 227-293, T278I;T285A)
[10] = biological target: BARHL2 DBD T278I/T285S (DLX1) (human, UniProt Q9NY43 227-293, T278I;T285S)
[11] = biological target: BARHL2 DBD T278N/T285Q (SIX6) (human, UniProt Q9NY43 227-293, T278N;T285Q)
BARHL2 DBD T285A (LBX1) = BARHL2 DBD T285A (LBX1) (human, UniProt Q9NY43 227-293, T285A)
[12] = biological target: BARHL2 DBD T278N/T285R (PKNOX1) (human, UniProt Q9NY43 227-293, T278N;T285R)
BARHL2 DBD T278N/T285R (PKNOX1), sequence (Q9NY43 227-293 T278N/T285R): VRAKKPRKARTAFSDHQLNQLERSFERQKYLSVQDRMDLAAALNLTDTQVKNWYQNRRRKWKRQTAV

BARHL2 DBD T278N/T285I (PBX1), sequence (Q9NY43 227-293 T278N/T285I): as the sequence (Q9NY43 227-293 T278N/T285R) above, with R59I counted along it
BARHL2 DBD T278N/T285Q (SIX6), sequence (Q9NY43 227-293 T278N/T285Q): as the sequence (Q9NY43 227-293 T278N/T285R) above, with R59Q counted along it
BARHL2 DBD T278I/T285M (HOXA3), sequence (Q9NY43 227-293 T278I/T285M): as the sequence (Q9NY43 227-293 T278N/T285R) above, with N52I, R59M counted along it
BARHL2 DBD T285M (NANOG), sequence (Q9NY43 227-293 T285M): as the sequence (Q9NY43 227-293 T278N/T285R) above, with N52T, R59M counted along it
BARHL2 DBD T278I/T285S (DLX1), sequence (Q9NY43 227-293 T278I/T285S): as the sequence (Q9NY43 227-293 T278N/T285R) above, with N52I, R59S counted along it
BARHL2 DBD T285A (LBX1), sequence (Q9NY43 227-293 T285A): as the sequence (Q9NY43 227-293 T278N/T285R) above, with N52T, R59A counted along it
BARHL2 DBD T278V/T285A (ALX4), sequence (Q9NY43 227-293 T278V/T285A): as the sequence (Q9NY43 227-293 T278N/T285R) above, with N52V, R59A counted along it
BARHL2 DBD T278V/T285M (MEOX2), sequence (Q9NY43 227-293 T278V/T285M): as the sequence (Q9NY43 227-293 T278N/T285R) above, with N52V, R59M counted along it
BARHL2 DBD ctrl (unmutated, SELEX), sequence (Q9NY43 227-293, stated change not applied): as the sequence (Q9NY43 227-293 T278N/T285R) above, with N52T, R59T counted along it
BARHL2 DBD T278I/T285A (CDX1), sequence (Q9NY43 227-293 T278I/T285A): as the sequence (Q9NY43 227-293 T278N/T285R) above, with N52I, R59A counted along it
BARHL2 DBD T278I/T285N (HMX3), sequence (Q9NY43 227-293 T278I/T285N): as the sequence (Q9NY43 227-293 T278N/T285R) above, with N52I, R59N counted along it
BARHL2 DBD T278I (NKX1.2), sequence (Q9NY43 227-293 T278I): as the sequence (Q9NY43 227-293 T278N/T285R) above, with N52I, R59T counted along it
BARHL2 DBD T278I/T285V (HOXB13), sequence (Q9NY43 227-293 T278I/T285V): as the sequence (Q9NY43 227-293 T278N/T285R) above, with N52I, R59V counted along it
BARHL2 DBD T278V (EMX1), sequence (Q9NY43 227-293 T278V): as the sequence (Q9NY43 227-293 T278N/T285R) above, with N52V, R59T counted along it

Sequence | binding signal [1] | binding signal [2] | binding signal (BARHL2 DBD T278V (EMX1)) | binding signal [3] | binding signal (BARHL2 DBD T285M (NANOG)) | binding signal [4] | binding signal [5] | binding signal [6] | binding signal [7] | binding signal [8] | binding signal [9] | binding signal [10] | binding signal [11] | binding signal (BARHL2 DBD T285A (LBX1)) | binding signal [12]
TAATTG | 43.5 fold enrichment | 17.6 fold enrichment | 11.2 fold enrichment | 13.1 fold enrichment | 6 fold enrichment | 13.3 fold enrichment | 10.4 fold enrichment | 4.9 fold enrichment | 11.5 fold enrichment | 8.5 fold enrichment | 14 fold enrichment | 16.2 fold enrichment | 5.8 fold enrichment | 8 fold enrichment | 1.8 fold enrichment
TAATGG | 7.8 fold enrichment | 1.9 fold enrichment | 7.6 fold enrichment | 8 fold enrichment | 6.2 fold enrichment | 7.7 fold enrichment | 9.1 fold enrichment | 3.7 fold enrichment | 8.4 fold enrichment | 7.6 fold enrichment | 6.2 fold enrichment | 8.1 fold enrichment | 7 fold enrichment | 4.7 fold enrichment | 
TAATCG | 9.7 fold enrichment | 12.6 fold enrichment | 8 fold enrichment | 9.4 fold enrichment | 7.6 fold enrichment | 5.9 fold enrichment | 8.1 fold enrichment | 5.1 fold enrichment | 11.4 fold enrichment | 8.5 fold enrichment | 9.9 fold enrichment | 10.9 fold enrichment | 6.7 fold enrichment | 9 fold enrichment | 2.6 fold enrichment
TAACCG | 2.1 fold enrichment | 2 fold enrichment | 1.6 fold enrichment | 1.5 fold enrichment | 2.3 fold enrichment |  | 3.7 fold enrichment | 1.9 fold enrichment | 1.5 fold enrichment | 1.5 fold enrichment | 1.9 fold enrichment | 1.7 fold enrichment | 4.1 fold enrichment | 3.5 fold enrichment | 4.9 fold enrichment
TAAACG | 28 fold enrichment | 4 fold enrichment | 7.8 fold enrichment | 6.6 fold enrichment | 3.8 fold enrichment | 2.4 fold enrichment | 2.8 fold enrichment | 3.3 fold enrichment | 2.5 fold enrichment | 3.1 fold enrichment | 3.7 fold enrichment | 4.7 fold enrichment | 2.4 fold enrichment | 6.3 fold enrichment | 1.6 fold enrichment
TAAGTG | 6.2 fold enrichment | 8.6 fold enrichment | 5.9 fold enrichment | 6.1 fold enrichment | 4.4 fold enrichment | 4 fold enrichment | 2.5 fold enrichment | 3.7 fold enrichment | 5 fold enrichment | 4.4 fold enrichment | 6.4 fold enrichment | 6.2 fold enrichment | 2.6 fold enrichment | 6.1 fold enrichment | 1.3 fold enrichment
TAAATG | 12.6 fold enrichment | 1.9 fold enrichment | 5.9 fold enrichment | 5 fold enrichment | 3.4 fold enrichment | 4.3 fold enrichment | 3.3 fold enrichment | 2.2 fold enrichment | 2.9 fold enrichment | 3 fold enrichment | 3.2 fold enrichment | 4 fold enrichment | 2 fold enrichment | 4.1 fold enrichment | 
TAAGCG | 3 fold enrichment | 2.4 fold enrichment | 3.2 fold enrichment | 2.4 fold enrichment | 3.6 fold enrichment |  | 1.4 fold enrichment | 1.9 fold enrichment | 2.4 fold enrichment | 2.7 fold enrichment | 1.8 fold enrichment | 1.9 fold enrichment | 1.6 fold enrichment | 2.9 fold enrichment | 
